From the supplement of paper PMC6555819

How the values were obtained:
Test in all cases: PBM binding z-score (relative to random genomic background probes); higher = stronger binding; sequences stand for … in GC…GCGATTGACAGCGTAGAATGAAGG
[1] = test system: FXR:RXRa (NR concentration 270 nM, RXRa partner concentration 90 nM)
Summary of the method: (§1)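 Scanned fluorescence from custom Agilent 4×180K protein-binding microarrays was regression-normalized. Binding z-scores use random background probes as reference. Ligand-free nuclear receptor dimers were incubated on the arrays for 1 h and detected with antibodies against each partner (one per run).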

[2] = test system: LXRa:RXRa (NR concentration 270 nM, RXRa partner concentration 90 nM)
Summary of the method: as §1

[3] = test system: LXRa homodimer (NR concentration 270 nM)
Summary of the method: as §1

[4] = test system: LXRb:RXRa (NR concentration 270 nM, RXRa partner concentration 90 nM)
Summary of the method: as §1

[5] = test system: LXRb homodimer (NR concentration 270 nM)
Summary of the method: as §1

[6] = test system: PPARa:RXRa (NR concentration 270 nM, RXRa partner concentration 90 nM)
Summary of the method: as §1

[7] = test system: PPARg:RXRa (NR concentration 180 nM, RXRa partner concentration 90 nM)
Summary of the method: as §1

[8] = test system: PPARg:RXRa 270nM:90nM, anti-RXR (NR concentration 270 nM, RXRa partner concentration 90 nM)
Summary of the method: as §1

[9] = test system: PPARg:RXRa 30nM:10nM, anti-RXR (NR concentration 30 nM, RXRa partner concentration 10 nM)
Summary of the method: as §1

[10] = test system: PPARg:RXRa 90nM:30nM, anti-RXR (NR concentration 90 nM, RXRa partner concentration 30 nM)
Summary of the method: as §1

[11] = test system: PPARg:RXRa DBDmut IVT, anti-RXR (DBD mutation: RXRa K156A/R161A, NR concentration 270 nM, RXRa partner concentration 90 nM)
Summary of the method: as §1

[12] = test system: PPARg:RXRa IVT, anti-PPARg (NR concentration 270 nM, RXRa partner concentration 90 nM)
Summary of the method: as §1

[13] = test system: PPARg DBDmut:RXRa IVT, anti-PPARg (DBD mutation: PPARg1 K132A/R137A, NR concentration 270 nM, RXRa partner concentration 90 nM)
Summary of the method: as §1

[14] = test system: PPARg DBDmut IVT, anti-PPARg (DBD mutation: PPARg1 K132A/R137A, NR concentration 270 nM)
Summary of the method: as §1

[15] = test system: PPARg homodimer (NR concentration 180 nM)
Summary of the method: as §1

[16] = test system: PXR:RXRa (NR concentration 270 nM, RXRa partner concentration 90 nM)
Summary of the method: as §1

[17] = test system: PXR homodimer (NR concentration 270 nM)
Summary of the method: as §1

[18] = test system: RARa:RXR (NR concentration 270 nM, RXRa partner concentration 90 nM)
Summary of the method: as §1

[19] = test system: RARa homodimer (NR concentration 270 nM)
Summary of the method: as §1

[20] = test system: RARb:RXRa (NR concentration 270 nM, RXRa partner concentration 90 nM)
Summary of the method: as §1

Sequence	PBM binding z-score [1]	PBM binding z-score [2]	PBM binding z-score [3]	PBM binding z-score [4]	PBM binding z-score [5]	PBM binding z-score [6]	PBM binding z-score [7]	PBM binding z-score [8]	PBM binding z-score [9]	PBM binding z-score [10]	PBM binding z-score [11]	PBM binding z-score [12]	PBM binding z-score [13]	PBM binding z-score [14]	PBM binding z-score [15]	PBM binding z-score [16]	PBM binding z-score [17]	PBM binding z-score [18]	PBM binding z-score [19]	PBM binding z-score [20]
GGAACGAGGGCAAGATGATAGCAGAGTTTGATGG	0.506	0.313	-0.287	0.0342	-0.415	1.25	1.39	0.84	0.0817	0.398	3.59	2.4	-0.698	-0.398	0.136	0.418	0.432	0.145	0.345	2.19
AGTCAAAGTTCATCTAGGTACCGTAAGATATGCT	6.55	6.25	5.57	3.95	1.62	4.76	6.25	6.29	3.36	5.38	0.148	2.85	2.26	1.1	3.06	5.28	5.43	3.85	1.42	4.81
TCTCGGAGGACACGAAGGTCGGAGCTTTCCAGAG	0.628	-0.0853	-0.898	-0.334	-1.43	0.339	-0.0942	1.17	1.87	1.67	1.25	0.119	-2.18	-1.55	-0.462	0.265	-0.139	0.366	-1.24	1.81
CGTCCAAGGCCAGAGAGGTCAGTGAATGCCGAGT	1.34	1.44	0.491	1.74	-0.859	2.28	0.0517	0.653	-0.871	-0.148	0.239	0.381	-0.198	-1.31	0.821	3.1	3.64	2.39	-0.0907	3.41
CCACACAGGTGAGAAGGTAACTCAGCCTCGATTA	0.187	0.0665	0.368	0.214	-0.197	0.855	0.76	0.577	-0.223	0.451	1.42	0.872	-0.137	-0.56	1.35	0.0866	0.0622	0.524	0.47	0.709
TAGCCTAGGACATTGGGCCAGTATAGTACGCATC	-0.399	-0.701	-0.544	-0.775	-0.541	-0.477	0.608	-0.283	-0.241	-0.224	-0.0779	0.309	-0.136	-0.693	-0.568	-0.674	-0.291	-0.557	-0.0644	-0.123
CGTCAAAGTTCAAGATAACGTAACAGAAAGCAGC	6.13	5.32	2.94	3.5	1.64	4.45	4.44	4.96	2.17	3.75	0.612	1.57	1.5	1.52	3.29	4.2	3.04	3.35	2.34	4.9
CCTTACGGGTCGAGGTTATAGCACGGGTGGTACG	1.26	1.27	-0.211	0.916	-0.417	2.42	0.822	1.01	-0.146	0.242	-0.517	0.508	-0.109	-1.51	1.53	1.11	0.209	1.61	-0.219	1.97
CAAACTAGGTCGCGAAAGGTCAAAGTCGAATGAC	6.26	6.45	5.69	5.96	1.92	6.03	7.96	6.66	4.55	6.34	6.96	7.13	1.26	1.98	3.65	6.52	2.13	6.77	2.38	5.01
GCGACTGGGGCAAAGCTGGTTACCATAAGGTTGG	-0.489	-0.411	-0.621	-0.147	-0.966	0.78	0.929	1.26	-0.311	0.816	4.32	3.14	-0.175	-0.912	-0.562	-0.523	-0.799	-0.0421	-0.562	0.598
GTCCCAAGGTGAATAGGTCGTTGATGAGTAGGCG	0.85	0.873	-0.08	0.623	-0.403	2.26	1.19	1.4	0.109	0.815	1.17	2.18	-0.477	-0.0374	1.53	0.817	0.264	2	0.909	2.12
CGATCGAGGGCATGAGTTGATAGCAAATGCCGAT	0.233	-0.0163	-0.798	-0.0334	-1.04	1.22	1.17	1.29	-0.0363	0.755	2.46	1.93	-0.505	-0.163	0.296	0.228	-0.306	0.106	-0.984	1.94
ACTATTAGTTGACTTAGGGCAACGGATACGACGC	0.165	0.158	0.172	-0.137	0.447	-0.22	0.94	0.192	0.24	0.227	0.00929	0.309	1.35	1.09	0.328	0.113	0.452	0.313	0.0802	0.718
GCTAGTTGGTCAGTGAAAGGTCACACACCGGTCG	3.55	4.39	4.49	3.7	0.467	4.43	4.64	5.57	3.93	5.67	1.21	2.97	0.254	0.307	3.99	5.13	1.02	5.89	1.88	4.27
GCTGCTAGGTCAGGGTGGTCAGCTAACGGGTACG	1.3	1.02	-0.198	0.35	-0.645	2.03	1.63	1.95	-0.181	1.09	2.9	2.83	0.0307	-1.27	1.2	0.451	-0.345	1.03	0.165	3.61
